This note sets out measurements from PubChem BioAssay (NCI).

The panel holds about 83,000 compounds, 20% with a hit somewhere; the sample as a whole holds those more often.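 48-hour exposure, single concentration, 96-well plates; percent growth endpoint where 0 means no net growth. Active: below 10.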 The source made the active and inactive calls.

For the assay, the system named is MDA-MB-468 breast. Kind of assay: NCI-60 one-dose screen, 48 h (100 = growth as untreated, 0 = no growth, -100 = all killed). As to conditions: 10 µM unless noted.
`CCC1(C(C)C)C(=O)NC(=S)NC1=O`: the growth was 89.9% (inactive).
For `CCCCCCC(=O)NC1=C(N2CC2)C(=O)C(NC(=O)CCCCCC)=C(N2CC2)C1=O` the value was 23.2% (inactive); for `Cc1cc(N)ccc1N`, 86.4% (inactive).
Turning to `O=NN1CCCCC1`, the growth is 106% (inactive).
The figure for `C1CCC([PH+](C2CCCCC2)C2CCCCC2[PH+](C2CCCCC2)C2CCCCC2)CC1.[Au].[CH-]1CCCCC1CC1CCCC[N-]1` (stereo not given) is -61.8% (active); for `CC1=C2C(=C[C@@](C)(COC(=O)c3ccc(S(=O)(=O)F)cc3)[C@@H]2OC(=O)c2ccc(S(=O)(=O)F)cc2)C(=O)[C@](C)(O)C12CC2` it is -76.8% (active); for `CC1(C)N=C(N)N=C(N)N1c1ccc(OCCCNC(=O)Nc2ccc(S(=O)(=O)F)cc2)c(Cl)c1` it is 14.6% (inactive).
With `NC1CC2CCCCC2CC1(O)c1ccccc1` (stereo not given), the growth is 98.2% (inactive).
Turning to `Cc1cc(N(CCCl)CCCl)ccc1C=Nc1cccnc1`, the growth is -74.8% (active).
The figure for `O=P(O)(Nc1ccccc1)Nc1ccccc1` is 90.2% (inactive); for `CC(C)Nc1ccc(Nc2ccccc2)cc1` it is 5.88% (active); for `Cc1cc(Br)c([N+](=O)[O-])cc1[N+](=O)[O-]` it is 58.4% (inactive).
For `CN(C)CC(C(=O)Cc1ccccc1)c1ccccc1` (stereo not given) the value was -29.8% (active).
For `CC(=O)OC1CCC2C3CCC4=C/C(=N/OC(=O)c5ccc(N(CCCl)CCCl)cc5)CCC4(C)C3CC(C)C12` (stereo not given) the value was 67.2% (inactive); for `CN1C(=O)C23CC4(C56CC78SSC(CO)(C(=O)N7C5Nc5ccccc56)N(C)C8=O)c5ccccc5NC4N2C(=O)C1(CO)SS3` (stereo not given), -81.7% (active).
For `CC(C)CCC[C@@H](C)[C@H]1CC[C@H]2[C@@H]3CC=C4C[C@@H](OC(=O)Cc5ccc(N(CCCl)CCCl)cc5)CC[C@]4(C)[C@H]3CC[C@]12C`, the growth is 107% (inactive).
The figure for `c1ccc2c(c1)O[As](O[As]1Oc3ccccc3O1)O2` is 10.7% (inactive); for `Cc1nnc([S-])o1.[Au+].c1ccc([PH+](c2ccccc2)c2ccccc2)cc1` it is -6.44% (active); for `CCOC(=O)[C@@H](C)C[C@H](Cc1ccccc1)NC(=O)c1csc([C@@H](C[C@H](C(C)C)N(C)C(=O)[C@H](CC)NC(=O)[C@H]2CCCCN2C)OC(C)=O)n1` it is 32.5% (inactive).
With `Cn1cc(-c2csc(-c3cn(CCCCN4CCOCC4)c4ccc(F)cc34)n2)c2cccnc21`, the growth was 65% (inactive).
For `NC(=O)SCC(=O)Nc1ccc([As](=O)(O)O)cc1` the value was 87.2% (inactive).
For the compound `COC(=O)[C@@H](C)C[C@H](Cc1ccccc1)NC(=O)c1csc([C@@H](C[C@H](C(C)C)N(C)C(=O)[C@@H](NC(=O)CN(C)C)C2CC2)OC(C)=O)n1`, the growth is -0.222% (active).
With `O=C1CN2CCC1CC2`, the growth was 104% (inactive).
As for `CC(=O)Cc1ccc2c(c1)OCO2`, the growth is 103% (inactive).
The figure for `COC(=O)C1CCC(NC(=O)c2csc([C@@H](C[C@H](C(C)C)N(C)C(=O)[C@@H](NC(=O)[C@H]3CCCCN3C)C(C)C)OC(C)=O)n2)CC1` (stereo not given in full) is 27.9% (inactive); for `Nc1ccc(-c2nc3cc(F)ccc3[se]2)cc1F` it is -21% (active).
For the compound `COc1ccc2c(c1)c(-c1nc(-c3c[nH]c4ncccc34)cs1)cn2CCCCN1CCOCC1`, the growth is 39.3% (inactive).
With `COC(=O)[C@@H](C)C[C@H](Cc1ccccc1)NC(=O)c1csc([C@@H](C[C@H](C(C)C)N(C)C(=O)[C@H](C)NC(=O)[C@H]2CCCN2C)OC(C)=O)n1`, the growth is 25.8% (inactive).
The figure for `CC1=C(CCCOC(=O)[C@H](N)CC(C)C)C2=C(C)C3(CC3)[C@@](C)(O)C(=O)C2=C1` is -61.5% (active); for `CC1(C)S[C@H]2CC[C@H]3OC(=O)[C@@H]1N23` it is 95.7% (inactive).
For `COC(=O)N[C@H]1CCc2c(Br)c(OC)c(OC)c(OC)c2-c2ccc(SC)c(=O)cc21`, the growth was -23.7% (active).
As for `O[C@H](CN1CC1)[C@@H](O)CN1CC1`, the growth is 9.35% (active).
The figure for `O=c1c2ccccc2nc(-c2ccccc2Cl)n1-c1nnc(C(F)(F)F)s1` is 19.7% (inactive).
The figure for `ClCCN(CCCl)C(c1ccccc1)c1ccc(Cl)cc1` (stereo not given) is 35.1% (inactive); for `CCC(=O)C(CC(C)N1CCCCCC1)(c1ccccc1)c1ccccc1` (stereo not given) it is 95.6% (inactive); for `C/C(=C\c1cc(C(F)(F)F)nn1CCNC(=O)OC(C)(C)C)[C@@H]1C[C@@H]2O[C@]2(C)CCC[C@H](C)[C@H](O)[C@@H](C)C(=O)C(C)(C)[C@@H](O)CC(=O)O1` it is 58.6% (inactive).
Turning to `N#[N+]c1nc2nc(N)[nH]c(=O)c2[nH]1`, the growth was 100% (inactive).
The figure for `O=C(CCF)c1ccc(O)cc1` is 108% (inactive).
Turning to `CCOC(=O)[C@@H](C)C[C@H](Cc1ccccc1)NC(=O)c1csc([C@@H](C[C@H](C(C)C)N(C)C(=O)[C@H](CCC(C)C)NC(=O)[C@H]2CCCCN2C)OC(C)=O)n1`, the growth is 5.73% (active).
`N#CCN(CC#N)[N+](=O)[O-]`: the growth was 112% (inactive).
